A selection: hits, their analogues and other compounds. The true share with any hit is near 2.5%.
TROY NFkB inh = blocks TROY-dependent signaling in reporter cells; Q293 LMP1-TROYcd NF-kB luciferase reporter, 4 h; inhibition, % at 10 µM; 360,000 tested, 0.98% active; AID 1347056;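 active = compounds whose plate-normalised and pattern-corrected inhibition of the luciferase reporter signal at the single screening dose is 50% or more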
EBV LMP1 NFkB = reduces LMP1-driven NF-kappaB luciferase signal | LMP1-induced NF-kappaB luciferase reporter cells, luminescence | inhibition, % at 12.5 µM | 350,000 tested, 0.69% active; in the data active = inhibition above about 41%; inconclusive = no clear call, values can overlap the other calls;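 also: 0% = neutral control wells and 100% = reference inhibitor control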
TWEAK-Fn14 inh = TWEAK-Fn14 signaling inhibition; 360,000 tested, 2% active; TWEAK-stimulated Fn14 reporter cells, luciferase luminescence, 8 h; inhibition, % at 10 µM; AID 1159606; in the data active = inhibition above about 50%
EWS-Fli block = blocks EWS/Fli oncoprotein-driven transcription | A673 NR0B1-luciferase reporter, viability-normalised | inhibition, % at 12.6 µM | 350,000 tested, 0.67% active;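 active = mean inhibition of at least 50% after viability correction, with every replicate also passing that limit; inconclusive = mean reaches 50% but only one of two replicates passes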;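 also: firefly luciferase signal divided by Alamar Blue viability fluorescence both relative to DMSO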
LGR2 antag = Drosophila LGR2 receptor signaling inhibition | inhibition, % at 9.99 µM | 380,000 tested, 0.35% active | HEK293 LGR2, CRE-luciferase, bursicon-stimulated, 4 h;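 active = drop in luminescence signal, shown as inhibition above about 50% in the replicate tests, limit read from the data, passing the limit was not always enough; inconclusive = probably only some replicates passing the limit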;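 also: agonist challenge used bursicon conditioned medium at about half maximal strength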
Starred values were filed as active, the others as inactive; ? = inconclusive; . = not tested or not shown; ! = not active in a repeat.

SMILES	TROY NFkB inh	EBV LMP1 NFkB	TWEAK-Fn14 inh	EWS-Fli block	LGR2 antag
O=[N+]([O-])c1ccc(-c2ccc(/C=N/O)o2)cc1	-57.0	.	0.1	-40.6	-67.9
COc1cccc(NC(=O)Nc2nnc(CC(=O)Nc3ccccc3)s2)c1	30.0	3.6	50.6*	-16.5	-0.6
CCOC(=O)c1c(C)n(-c2ccc(F)cc2)c2ccc(O)cc12	-0.2	17.8	23.4	.	-2.7
CCc1ccc(Nc2cc(C)nc3ncnn23)cc1	9.0	10.2	-7.6	-16.5	13.6
O=C(NNc1nc2ccc(Cl)cc2s1)c1cc(-c2cccs2)nc2ccccc12	39.1	27.2	58.1*	14.4	.
COc1ccccc1C(=O)O/N=C(\N)c1ccccn1	54.7*	21.9	74.3*	-12.9	?
COc1ccc(C(CNC(=O)C(CCSC)NC(=O)c2ccccc2Cl)N2CCCCC2)cc1 (stereo not given)	5.2	71.4*	13.3	-8.2	-2.0
C[C@@H]1CN([C@@H](C)CO)C(=O)Cc2cc(NS(C)(=O)=O)ccc2O[C@@H]1CN(C)C	.	.	.	-6.1	12.0
Cc1nnc(N2CCCC(C(=O)Nc3cc(F)ccc3F)C2)c2nn(-c3ccccc3)c(C)c12 (stereo not given)	53.0*	54.8*	38.7	.	.
C=CC(C)(C)c1c2occc2c(O)c2ccc(=O)oc12	20.0	4.0	10.5	1.9	3.1
COc1ccc(-c2csc(NC(=O)C3CC(=O)N(Cc4ccccc4)C3)n2)cc1OC (stereo not given)	8.6	8.2	89.2*	7.2	-1.2
Cc1cc(C)c(NS(=O)(=O)c2ccc(NC(=O)c3cccs3)cc2)c(C)c1	50.9*	3.4	40.8	.	36.9
C[C@@H]1CN([C@H](C)CO)C(=O)Cc2cc(NS(=O)(=O)c3ccccc3)ccc2O[C@@H]1CN(C)C(=O)Nc1ccc(C(F)(F)F)cc1	.	.	.	12.1	8.7
COc1cccc(-c2ccc3c(c2)[C@H]2[C@H](CCN2C(=O)C2CCCC2)[C@H](CO)N3)c1	.	.	.	-3.9	-6.6
C[C@@H]1CN([C@H](C)CO)S(=O)(=O)c2ccc(-c3cccc(C#N)c3)cc2O[C@@H]1CN(C)C(=O)c1ccncc1	.	.	.	-17.4	-1.1
C#CCOc1ccc(C2C3=C(COC3=O)Nc3cc4c(cc32)OCO4)cc1OC (stereo not given)	-0.1	-4.4	-21.8	58.4*	-21.0
COc1ccc(-c2cc(N)n(S(=O)(=O)c3c(F)c(F)c(F)c(F)c3F)n2)cc1OC	9.1	16.1	50.8*	45.8	-14.8
CCCC#Cc1ccc2c(c1)O[C@@H](CN(C)Cc1ccccn1)[C@H](C)CN([C@H](C)CO)S2(=O)=O	.	.	.	24.7	14.6
O=C(C[C@@H]1CC[C@@H]2[C@H](COC[C@@H](O)CN2Cc2cccc(C(F)(F)F)c2)O1)NCCc1ccncc1	.	.	.	-0.3	-4.1
CN(C)S(=O)(=O)c1cccc(NC(=S)N/N=C/c2cc(Br)ccc2O)c1	21.9	49.4*	34.9	11.1	18.0
c1ccc(-c2noc(-c3ccncc3)n2)nc1	1.9	6.4	35.4	.	.
O=C(Nc1ccccc1)Nc1nc(-c2ccccc2)cs1	21.3	13.5	28.8	-43.3	-42.3
COc1ccc(-c2nc(CN3CCN(c4ncnc5ccccc45)CC3)c(C)o2)c(OC)c1	29.3	16.9	59.0*	1.5	8.5
COc1ccc2c3c(n(C)c2c1)[C@@H](CO)N(CC1CCCC1)CC31CCN(C(=O)Nc2ccccc2)CC1	.	.	.	17.3	5.6
O=C1c2cccc(OCC(=O)N3CCCc4ccccc43)c2CCN1Cc1ccccc1	-4.9	15.2	5.9	-5.5	12.6
SMILES	TROY NFkB inh	EBV LMP1 NFkB	TWEAK-Fn14 inh	EWS-Fli block	LGR2 antag
Cc1cccc(C(=O)NC(=S)Nc2ccc(S(=O)(=O)N3CCCCC3)cc2)c1	2.1	2.4	51.1*	.	.
Cc1nn(-c2ccccc2)c(C)c1/C=N/NC(=O)c1cc(-c2ccc(Cl)s2)[nH]n1	12.6	21.9	58.8*	.	.
Cc1ccc(S(=O)(=O)c2nc(S(C)(=O)=O)sc2NCC2CCCO2)cc1 (stereo not given)	.	-6.6	87.2*	.	.
CC(C)c1ccc(OCc2nc(-c3ccccn3)no2)c(Br)c1	7.3	-31.8	37.6	.	.
Cc1ccc(OCc2nc(-c3ccccn3)no2)cc1	-23.1	-19.5	31.4	-9.9	-26.3
COCCn1c(C)cc(C2=NNC(=NC3CC3)SC2)c1C	86.1*	83.7*	101.6*	90.0*	94.1*
COc1ccc(/C=C/c2cc(-c3ccc(C)cc3)o[n+]2C)cc1	26.4	11.2	58.4*	.	46.4
COc1cc(/C=C2\SC(=O)NC2=O)ccc1Oc1ccc([N+](=O)[O-])cn1	-9.2	6.3	-8.2	7.4	-5.6
Cc1cccc(CS(=O)(=O)c2ncc(Cl)c(C(=O)NCc3ccc4c(c3)OCO4)n2)c1	69.3*	-1.7	89.1*	.	4.5
Cc1ccc(NC(=O)CN(C)C(=O)Cc2ccc(Cl)c(Cl)c2)cc1	-36.0	-5.8	-14.9	-28.3	-10.3
CCCC#Cc1ccc2c(c1)O[C@H](CN(C)C)[C@@H](C)CN([C@H](C)CO)S2(=O)=O	.	.	.	9.7	-10.5
Fc1ccc(Nc2nc(N3CCOCC3)c3ccccc3n2)cc1	12.3	4.2	9.6	.	.
O=S(=O)(c1cccc(F)c1)N1CC[C@@H]2[C@H](CO)Nc3ccc(-c4cccc(F)c4)cc3[C@@H]21	.	.	.	1.5	-5.6
O=C(Cn1cnc2c(nnn2Cc2ccc(Cl)cc2)c1=O)N1CCN(c2ccccc2)CC1	15.1	7.4	22.7	8.1	5.8
COc1ccc(S(=O)(=O)N2CCCCN3[C@H](CO)[C@H](c4ccc(-c5cccnc5)cc4)[C@H]3C2)cc1	.	.	.	.	28.8
COCCCOc1ccnc(CS(=O)c2nc3ccccc3[nH]2)c1C (stereo not given)	-6.5	-19.6	2.3	-49.7	.
COC(=O)c1ccc2c(c1)C(C)(C)C(/C=C/c1ccc(O)cc1)=[N+]2C	7.8	88.8*	94.3*	.	?
Clc1ccccc1/C=C/c1nc(-c2ccccn2)no1	77.2*	72.9*	101.8*	66.6*	98.4*
Cn1cc(S(=O)(=O)N2CCN(C(=O)c3ccco3)CC2)c(=O)n(C)c1=O	-5.2	87.5*	5.7	-4.7	0.9
CC(=O)Nc1cccc(-c2ccnc3c2CC(C(=O)NCc2cccs2)O3)c1 (stereo not given)	19.9	.	-10.9	72.3*	18.5
N#C[C@@H]1[C@H](c2ccc(C#Cc3ccccc3F)cc2)[C@@H](CO)N1C(=O)C1CCCC1	.	.	.	2.3	66.1*
C[C@H](CO)N1C[C@H](C)[C@@H](CN(C)S(=O)(=O)CC(F)(F)F)OCc2ccccc2-c2c(n(C)c3ccccc23)C1=O	.	.	.	-6.6	1.2
CC1=NC(=O)C(N=Nc2ccccc2)N1c1ccccc1 (stereo not given)	-13.1	-39.3	-15.1	.	.
c1ccc2c(c1)c1ccccc1n2CN1CCOCC1	.	3.9	75.2*	.	.
COc1cc2c(c(OC)c1OC)-c1ccc(N(C)CC(OC)OC)c(=O)cc1[C@@H](NC(C)=O)CC2	21.0	-11.1	16.4	60.0*	-11.6
CCOC(=O)Cc1cc(OC)c(OC)cc1Cc1cc(OC)c(OC)cc1CC(=O)OCC	8.6	-2.1	79.6*	.	.

Screens deposited in PubChem BioAssay by several laboratories.
